Compound activity (PubChem BioAssay)
The list is not random: actives were taken first. Their share in the collection is about 1%.
iPSC survival up = enhancers of single-cell hiPSC survival, primary screen, ATPlite luminescence. 100% = ROCK inhibitor wells, 0% = DMSO. 360,000 tested, 0.044% active. AID 602274, 2012. survival enhancement, % at 20 µM; in the data active = survival enhancement above about 18%;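 also: cells exposed to compounds for 16 hours before the ATP read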
V-ATPase pH = regulators of yeast V-ATPase proton pumping, primary screen, pHLuorin cytosolic pH fluorescence; S. cerevisiae; AID 504577, 2011; response, % at 10 µM; 350,000 tested, 0.37% active; in the data active = response mostly above about 7.3%, no sharp cut-off; inactive = mostly below about 5.4%; also: actives read high
Fh CTSL1 inh = Fasciola hepatica cathepsin L1 inhibitors, primary screen, counter-screen for PFM18AAP inhibitor project, biochemical, QFRET, fluorogenic peptide substrate. 300,000 tested, 0.49% active. recombinant F. hepatica cathepsin L1, Z-Leu-Arg-MCA fluorescence. AID 1906, 2009. inhibition, % at 5.96 µM;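 active = inhibition above the mean of all tested compounds plus 3 SD, set per screening campaign, cut at about 17% in these data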;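 also: 0% = plate median of test compound wells and 100% = 1 µM Z-Phe-Ala-diazomethylketone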
Yeast superoxide = reduction of superoxide in aged yeast, primary screen, HTS. S. cerevisiae aged cells, superoxide DHE fluorescence; hits give low values. superoxide response (% of plate mean), % at 10 µM. 330,000 tested, 0.18% active. AID 2690, 2010;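 active = superoxide response under a set limit, about three screen SD below normal, cut at about 65% in these data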;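 also: yeast aged for seven days with compound at 30 °C before DHE staining; 100% = average MFI of all compound-treated wells on the plate with controls excluded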
VATPase regulator = yeast V-ATPase proton pumping modulators, confirmation, S. cerevisiae, pH-sensitive GFP, second cherry-pick; 980 tested, 2% active; S. cerevisiae pHLuorin cytosolic pH, V-ATPase proton transport; shares compounds with V-ATPase pH; response, % at 10 µM; AID 602197, 2012; in the data active = response above about 24%;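 also: plate controls were vehicle wells for no effect and positive control wells for full effect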
* marks the source's active call; other numbers are inactive results; nt = no result shown.

SMILES	iPSC survival up	V-ATPase pH	Fh CTSL1 inh	Yeast superoxide	VATPase regulator
C[C@@H]1CN([C@@H](C)CO)S(=O)(=O)c2ccc(Br)cc2O[C@@H]1CN(C)C(=O)c1ccncc1	8	5.2*	nt	nt	-1
CCn1cc(S(=O)(=O)N2CCN(Cc3cccc(Cl)c3)CC2)cn1	-1	6.1*	2	100	1
CC(C)(C)OC(=O)NCC(=O)NNC(=O)C(C(=O)OCc1ccccc1)c1ccccc1 (stereo not given)	-1	8.8*	nt	97	-1
CCCCCn1nc(C(=O)N(CC(C)C)c2c(N)n(CCCC)c(=O)[nH]c2=O)c2ccccc2c1=O	1	22*	11	89	0
CNC(=S)N=Nc1c(O)[nH]c2ccccc12	0	0	-2	118	nt
CCc1cc(-c2cnnn2Cc2ccccc2)ccc1-c1cn(CC(C)C)nn1	6	-1	nt	nt	nt
Cc1cc(C)c(C)c(S(=O)(=O)Nc2ccc(OCC(=O)O)cc2)c1C	0	-2	-6	114	nt
COc1cc(OC)cc(-c2c(-c3cccs3)c3cc(-c4cnc(OC)nc4)ccc3n2C)c1	-3	1	nt	68	nt
Cn1nc(NC(=O)C(C)(C)C)c2c(F)cccc21	0	12*	-4	90	1
COCCn1c(SCC(=O)NCc2ccccc2)nc2ccccc21	1	2	-1	94	nt
Cc1ccc(/C=C/C(=O)c2ccc(N3CCOCC3)cc2)s1	-2	10*	-1	116	-1
Cc1c(NS(=O)(=O)c2cc(NC(=O)CCN3CCCC(C)C3)ccc2Cl)c(=O)n(-c2ccccc2)n1C (stereo not given)	0	1	-2	107	nt
CCOC(=O)c1nn(-c2ccc(Cl)cc2)c(C)cc1=O	0	-2	-1	128	nt
O=C(c1ccc([N+](=O)[O-])o1)N1CCN(c2nc3ccc(F)cc3s2)CC1	1	67*	4	94	41*
CCS(=O)c1ccccc1C(=O)OCC(=O)Nc1cccc(S(=O)(=O)N2CCCCC2)c1 (stereo not given)	-2	4	nt	91	nt
Cc1cccc(/C=C/C(=O)c2ccc(N3CCOCC3)cc2)c1	nt	nt	4	108	nt
O=C(c1ccc([N+](=O)[O-])o1)N1CCN(c2nc3c(Cl)cccc3s2)CC1	0	10.0*	-1	84	23*
CCn1cc(CN2CCCC(CO)(Cc3cccc(Cl)c3)C2)cn1 (stereo not given)	0	13*	-9	91	1
COCCn1c(SCC(=O)NNC(=O)c2ccccc2)nc2ccccc21	3	12*	nt	88	-1
O=C(COC(=O)/C=C/c1ccccc1Cl)NC(=O)Cc1ccccc1	0	9.9*	-8	97	2
O=C(NC1CCCCC1)Sc1ccc(Cl)cc1	-3	8.0*	2	91	8
Cc1nn(-c2ccc(Cl)cc2)c(=O)c2c(C)noc12	1	-1	2	82	-2
CC(=O)N1CC2(CC(c3ccc(Cl)cc3Cl)=NO2)CN1c1cccc(Cl)c1 (stereo not given)	1	1	nt	nt	nt
Cn1c(N)c(C(=O)c2ccc(F)cc2F)c(=O)n(C)c1=O	-1	8.4*	-1	93	0
CCn1cc(Br)c(C(=O)NN)n1	8	-11	-1	115	nt
SMILES	iPSC survival up	V-ATPase pH	Fh CTSL1 inh	Yeast superoxide	VATPase regulator
COc1cccc(-c2nc(COc3ccc(Cl)cc3Cl)no2)c1	0	8	-2	91	nt
Cc1ccc(S(=O)(=O)N2CCC(C(=O)N/N=C/c3cccn3C)CC2)cc1	6	11*	nt	98	3
O=C(Nc1ccc(Nc2ccccc2)cc1)C1CC1	-2	7.5*	2	78	7
COC(=O)c1ccccc1S(=O)(=O)N1CCC(C(=O)NCc2ccco2)CC1	0	3	nt	121	nt
O=C(Nc1ccccc1)c1cc2n(n1)C(C(F)(F)F)CC(C1CC1)N2 (stereo not given)	-2	3	-7	114	nt
Cc1cc(C)c(S(=O)(=O)N2CCN(C(=O)c3ccccc3OCc3c(C)noc3C)CC2)c(C)c1	-2	-5	nt	nt	nt
Cc1cc2c(cc(C(=O)N3CCC(C(=O)N4CCCC4)CC3)n2Cc2c(F)cccc2Cl)o1	-2	10*	2	101	2
O=C(Nc1ccccc1)C1CCCCC1	0	7	-1	92	nt
COc1ccc(S(=O)(=O)NC(=O)C2(C)CCN2C(=O)Cc2cc(F)ccc2F)cc1 (stereo not given)	-3	nt	nt	nt	nt
N#Cc1c(N)c2ccccn2c1C(=O)c1ccc(Br)cc1	0	1	2	102	nt
O=C1NC[C@@H](CCCCN2CCN(CCc3ccc(O)cc3)C(=O)C2=O)N(CCC2CCCCC2)C1=O	0	nt	nt	nt	nt
COc1ccc(-c2cc(C(=O)NCCCN3CCCC3=O)c3ccccc3n2)cc1	0	12*	3	82	3
COC(C[C@@H](O)C[C@H](O)COCc1ccccc1)OC	-1	31*	nt	nt	-1
O=C(CN1CCN(Cc2cccc(C(F)(F)F)c2)CC1)NCC(=O)Nc1ccc(F)c(F)c1F	-1	4	nt	nt	nt
O=C1CN(C(=O)COc2ccc(Br)cc2Br)c2ccccc2N1	0	8.8*	0	114	3
Cc1ccc(-n2nc(C)c3c(C)onc3c2=O)cc1	1	2	4	117	nt
CCOC(=O)Cc1cc(=O)n2[nH]c(C)c(-c3ccccc3)c2n1	3	-3	0	93	nt
CCOC(=O)N1CCC(n2c(=S)[nH]c3cc(OCC)c(OCC)cc3c2=O)CC1	8	0	2	83	nt
CCOC(=O)C(=O)N=Nc1c(O)[nH]c2ccccc12	0	-2	2	97	1
Cc1cc(=O)c(C(=O)O)nn1-c1ccc(Cl)cc1	2	3	0	85	-1
COc1cccc2sc(N3CCN(C(=O)c4ccc([N+](=O)[O-])o4)CC3)nc12	0	-5	3	96	nt
CCCCN(C(=O)c1cc2ccccc2o1)c1c(N)n(CCCC)c(=O)[nH]c1=O	2	-3	nt	88	nt
CCn1cc(Br)c(C(=O)Nc2nccs2)n1	0	10*	-3	86	0
Cc1ccc(N2CCN(S(=O)(=O)c3ccc4oc(=O)ccc4c3)CC2)c(C)c1	0	-3	-1	99	nt
O=C(Nc1ncccc1O)c1ccc(Cl)c(S(=O)(=O)N2CCCCC2)c1	0	-3	0	108	nt
SMILES	iPSC survival up	V-ATPase pH	Fh CTSL1 inh	Yeast superoxide	VATPase regulator
CCOC(=O)c1cc2occc2n1Cc1c(F)cccc1Cl	-2	3	1	99	nt
CCC(C)NCCCCOc1cc(C)cc(C(C)C)c1 (stereo not given)	0	1	4	95	nt
CCOC(=O)Cc1cc(=O)n2[nH]c(C)c(-c3ccccc3OC)c2n1	1	19*	2	109	0
Cn1c(N)c(C(=O)c2ccc(Cl)cc2)c(=O)n(C)c1=O	-1	3	1	87	nt
O=C(NCCCN1CCCC1=O)c1cc(-c2ccc(F)cc2)nc2ccccc12	4	-4	nt	107	nt
CCCn1c(=O)c(C(=O)NCc2ccco2)c(O)c2ccccc21	0	0	0	98	nt
